About 83,000 compounds went through this panel and 20% of them were active in at least one assay; those are over-represented in the sample as a whole.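 Interpretation: 100, growth as untreated; towards 0, rising growth inhibition; 0, no net growth; 0 to -100, cell death. Compounds scoring below 10 were considered active.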 Activity calls are given as the source filed them.

One assay deals with DU-145 prostate. In words: NCI-60 one-dose screen, 48 h (100 = growth as untreated, 0 = no growth, -100 = all killed). Conditions: 10 µM unless noted.
As for `O=C1CSC(c2c(F)cccc2Cl)N1NC(=O)C(O)(c1ccccc1)c1ccccc1` (stereo not given), the growth is 108% (inactive).
Consider `O=C1C=CC2(NN=C(c3ccccc3)N2c2cccc(Cl)c2)C(Cl)=C1` (stereo not given), for which the growth is 103% (inactive).
On the same count and under the same terms, in the case of `Cc1ccc(N=C2CSc3nnc(-c4csc5c4CCCC5)n3N2)cc1` it was 25.4% (inactive); in that of `Cc1cc(-c2cc(OC(=O)c3ccccc3)ccc2Cl)cc2nnc(Nc3ccc(OCCN4CCCC4)cc3)nc12`, 83.2% (inactive); in that of `Cc1cc(O)cc(-c2c(-c3ccnc(-c4cccnc4)c3)cnn2C)c1`, 70.4% (inactive).

For a further assay, the system named is K-562 leukemia. The assay is described as above. Conditions: 10 µM unless noted.
As for `CCOc1cc2ncc(C#N)c(Nc3ccc(F)c(Cl)c3)c2cc1NC(=O)/C=C/CN(C)C`, the growth is -16.4% (active).
As to `CCN(CC)CCNC(=O)c1c(C)[nH]c(/C=C2\C(=O)Nc3ccc(F)cc32)c1C`, the growth was -22.3% (active).
Turning to `COc1ccc2c(CCC(c3ccccc3)c3ccccc3)c3[n+](cc2c1OC)CCc1cc2c(cc1-3)OCO2`, the growth is 6.12% (active).
Take `C[C@@H](Oc1cc(-n2cnc3ccc(CN4CCN(C)CC4)cc32)sc1C(N)=O)c1ccccc1C(F)(F)F`: the growth is 6.08% (active).
Still for that read-out and setting: in the case of `CC(C)=CCc1cc2c(cc1O)C1=C(C(=O)C3=C(NCCS3(=O)=O)C1=O)C(C=C(C)C)O2` (stereo not given) it was 8.83% (active); in that of `CC(N)C(Cc1ccc(Cl)cc1)c1ccc(Cl)cc1` (stereo not given), 0.46% (active).
The same measure, in the same setting: the value for `Clc1nc(Cl)c2ncn(CC#CCn3cnc4c(Cl)nc(Cl)nc43)c2n1` was -13% (active).
Same read-out and setting: in the case of `O=C(Cc1ccc(-c2ccc(OCCN3CCOCC3)cc2)cn1)NCc1ccccc1` it was 7.04% (active); in that of `Cc1nc(NC(=O)N2CCC[C@H]2C(N)=O)sc1-c1ccnc(C(C)(C)C(F)(F)F)c1`, 80.9% (inactive); in that of `COc1ccc2c(CCCc3ccc(Cl)cc3Cl)c3[n+](cc2c1OC)CCc1cc2c(cc1-3)OCO2`, 6.33% (active).
In the case of `Cc1c(Cn2c(C)nc3c(C(=O)O)cc(N4CCOCC4)cc32)cccc1C(F)(F)F`, the growth was 87.4% (inactive).
In the case of `COc1cc2nccc(Oc3ccc(NC(=O)C4(C(=O)Nc5ccc(F)cc5)CC4)cc3)c2cc1OC`, the growth is 0.49% (active).
For `C=CCCCC(=O)CCC(=O)OCC1O[C@@H](O[C@@H]2C(O)[C@@H](OC(C)=O)C(C)O[C@H]2O[C@H](CC=C)CCCCC)C(O)[C@@H](OC(=O)/C(C)=C/C)[C@@H]1OC(=O)/C=C/c1ccccc1` (stereo not given in full), the growth was 34.3% (inactive).
As for `O=c1[nH]ccc2c(S(=O)(=O)N3CCCNCC3)cccc12`, the growth was 104% (inactive).
Still for that read-out and setting: in the case of `CC1(C=O)NC(=O)NC1=O` (stereo not given) it was 103% (inactive); in that of `Cc1ccc(NC(=O)c2ccc(CN3CC[C@H](N(C)C)C3)c(C(F)(F)F)c2)cc1Nc1nccc(-c2cncnc2)n1`, -19.6% (active).
Still for that read-out and setting: in the case of `O=C(Nc1cccc(Cl)c1)Nc1ncc(CCNc2ncnc3ccsc23)s1` it was 13.8% (inactive); in that of `Cn1ccnc1C(=O)/C=C/c1ccc(CC(=O)Nc2ccc(Br)cc2)cc1`, 6.58% (active); in that of `CNC(=O)c1nn(C)c2c1C(C)(C)Cc1cnc(Nc3ccc(N4CCN(C)CC4)cc3)nc1-2`, 5.4% (active).
Consider `COc1cccc2cc(-c3nc(C4CCC(C(=O)O)CC4)n4ncnc(N)c34)[nH]c12` (stereo not given), for which the growth is 14% (inactive).
The same measure, in the same setting: the value for `CNc1ncc2cc(-c3cc(NC(=O)NCCC(C)(C)C)c(F)cc3C)c(C)nc2n1` was 3.92% (active).
Consider `Cc1cc(C(=O)Nc2cc(Oc3ccc4nc(NC(=O)C5CC5)cn4n3)ccc2C)n(C)n1`, for which the growth is 7.79% (active).
`O=C(Cc1ccc(/C=C/C(=O)c2ncc[nH]2)cc1)Nc1ccc(Br)cc1`: the growth was 1.86% (active).
Take `CNC(=O)c1cccc2cc(Oc3ccnc4cc(OCC5(N)CC5)c(OC)cc34)ccc12`: the growth is 19.5% (inactive).
Same read-out and setting: in the case of `CCCCN1CCCC[C@@H]1C(=O)N[C@H](C(=O)N(C)[C@H](CCc1nc(C(=O)N[C@@H](Cc2ccccc2)C[C@H](C)C(=O)OC)cs1)C(C)C)C(C)C` it was 22.9% (inactive); in that of `COc1cnc2c(c1)C(=O)c1c-2n(CCCN2CCC(N)CC2)c(=O)c2cc([N+](=O)[O-])ccc12`, 49.2% (inactive); in that of `C=CC(=O)Nc1cc2c(Nc3ccc(F)c(Cl)c3)ncnc2cc1OCCCN1CCOCC1`, 2.24% (active).
Still for that read-out and setting: in the case of `NC(=O)c1c(OCc2c(F)cc(Br)cc2F)nsc1NC(=O)NCCCCN1CCCC1` it was -46.8% (active); in that of `CCc1nc2ccc(Cc3ccc(C(=O)NO)cc3)cc2c(=O)n1CCc1ccccc1`, 1.5% (active).
Take `Cc1cc(N(CCNc2ccnc3cc(Cl)ccc23)Cc2ccc3c(c2)OCO3)nc(N2CCN(C)CC2)n1`: the growth is -59.1% (active).

The record behind these values is PubChem BioAssay (NCI).
